# Test results from PubChem BioAssay (NCI).
# This is part of a sample that, as a whole, favours compounds with a hit. Of some 83,000 tested, about 20% had one in any assay.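 Interpretation: 100, growth as untreated; towards 0, rising growth inhibition; 0, no net growth; 0 to -100, cell death. Compounds scoring below 10 were considered active.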 Calls of active or inactive are those of the source.
# Test system: HCT-116 colon
# Assay: NCI-60 one-dose screen, 48 h (100 = growth as untreated, 0 = no growth, -100 = all killed)
# Conditions: 10 µM unless noted
row,Compound,growth
1,Cn1cc(-c2nc(N)nnc2-c2c[nH]c3ccc(Br)cc23)c2cccnc21,21.2% (inactive)
2,Cc1nc(Nc2ccccn2)sc1C(=O)CC(SCC(=O)Nc1ccc(Cl)cc1)c1ccccc1F (stereo not given),4.66% (active)
3,Cc1cc(=O)oc2cc(OCCCCOc3ccc(/C=C/C(=O)Nc4ccccc4N)cc3)ccc12,45.6% (inactive)
4,CC(=O)OC[C@@]1(C)C2CC[C@]3(C)C(CC=C4C5CC(C)(C)CC[C@]5(C(=O)Nc5cccc(C)c5)CC[C@]43C)[C@@]2(C)C[C@@H](OC(C)=O)[C@@H]1OC(C)=O (stereo not given in full),21.8% (inactive)
5,CCCSc1nc(NCCc2c[nH]c3ccccc23)c(C#N)c(-c2ccc(OC)cc2)n1,20.8% (inactive)
6,COc1ccc(N2N=C(c3ccc4c(c3)OCO4)CC2c2cccc(NC(=O)CCNS(=O)(=O)c3ccc(Cl)cc3)c2)cc1 (stereo not given),26.9% (inactive)
7,Cc1ccc(-n2c(-c3cc4ccccc4nc3Cl)noc2=O)cc1,86% (inactive)
8,Cc1ccc(/C=C/c2n(Cc3ccc4ccccc4c3)c3ccccc3[n+]2Cc2ccc3ccccc3c2)cc1,-40.8% (active)
9,Brc1ccc(-c2n(Cc3ccc4ccccc4c3)c(-c3ccccc3)c(-c3ccccc3)[n+]2Cc2ccc3ccccc3c2)cc1,-97.9% (active)
10,CCOC(=O)C(N=Nc1ccc(S(=O)(=O)N=C(N)N)cc1)C(C)=O (stereo not given),109% (inactive)
11,COc1ccc2[nH]cc(-c3nc(N)nnc3-c3cn(C)c4ncccc34)c2c1,26.7% (inactive)
12,CC(/C=C1\SC(=S)N(CCCC(=O)NC(CC(C)C)C(=O)O)C1=O)=C\c1ccccc1 (stereo not given),71% (inactive)

# Test system: HCC-2998 colon
# Assay: as above
# Conditions: 10 µM unless noted
row,Compound,growth
1,C#CCOc1cc(N(CC)CC)ccc1C(C(=O)NC(C)(C)C)N(C(=O)C1CCc2cc(F)ccc2O1)c1ccc(F)c(Cl)c1 (stereo not given),92% (inactive)
2,COc1cc2c(c(OC)c1OC)C(=O)CC(c1cccc(NC(=O)c3cc(NC(=O)[C@@H](N)CO)ccc3C)c1)O2 (stereo not given in full),115% (inactive)
3,O=C(O)Cn1c(O)c(/C=C2/C=c3cc4c(cc3=NC2=O)OCCO4)sc1=S,109% (inactive)
4,CC(C)CSc1nc(NCCc2c[nH]c3ccccc23)c(C#N)c(-c2ccc(Cl)cc2)n1,52.3% (inactive)
5,C=C1CCC2C3(C)COC(c4ccccc4)OC3CCC2(C)C1CC(Sc1ccccc1)C1=CCOC1=O (stereo not given),36.8% (inactive)
6,O=C1c2c(c3c4cc(F)ccc4oc3c3[nH]c4ccc(Br)cc4c23)C(=O)N1O,63.5% (inactive)
7,C#C[C@]1(O)CC[C@H]2[C@@H]3CC=C4c5sc(-c6ccc(O)c(O)c6)nc5CC[C@]4(C)[C@H]3CC[C@@]21C,-83.9% (active)
8,COc1ccc(N2N=C(c3ccc4c(c3)OCO4)CC2c2cccc(NC(=O)CCCNS(=O)(=O)c3ccc(F)cc3)c2)cc1 (stereo not given),60.1% (inactive)
9,CN(C)CCn1c2ccccc2c2nc3cc(C(F)(F)F)ccc3nc21,41.6% (inactive)
10,O=C(COc1ccc(NC(=O)Nc2ccc(Cl)c(Cl)c2)cc1)N=Nc1c(O)[nH]c2ccccc12,-49.3% (active)
11,CC1(C)CC[C@]2(C(=O)O)CC[C@]3(C)C(=CCC4[C@@]5(C)C[C@@H](O)[C@@H]6OC(c7cccc(Br)c7)OC[C@@]6(C)C5CC[C@]43C)C2C1 (stereo not given in full),34.8% (inactive)
12,CCN1C(=O)N(CC)C2NNC(Sc3c(C(=O)O)c4ccccc4n(C4CCCC4)c3=O)=NC21 (stereo not given),26.4% (inactive)
13,O=c1[nH]c2ccccc2cc1CSc1cccc(Nc2nccc(-c3ccc4ccccc4c3)n2)c1,97.3% (inactive)
14,O=C(c1ccc(OCCN2CCOCC2)cc1)C1[C@H](c2ccc(Cl)cc2)[C@@H](c2ccccc2)NC12C(=O)Nc1ccc(Cl)cc12 (stereo not given in full),-30% (active)
15,CCN(CC)c1ccc(/C=N/Nc2nc(-c3ccc(Br)cc3)cs2)c(O)c1,100% (inactive)
16,CCCCSc1nc(NCCc2c[nH]c3ccccc23)c(C#N)c(-c2ccc(F)cc2)n1,64.9% (inactive)
17,COc1ccc(NC(=O)[C@@H](N)Cc2ccccc2)cc1C(=O)Nc1cccc(C2CC(=O)c3c(cc(OC)c(OC)c3OC)O2)c1 (stereo not given in full),114% (inactive)
18,Cc1cccc(NC(=O)CN2CCN(c3ncnc4c3cnn4-c3ccccc3)CC2)c1,107% (inactive)
19,COc1ccc(NC(=O)[C@H](CO)NC(=O)OC(C)(C)C)cc1C(=O)Nc1cccc(C2CC(=O)c3c(cc(OC)c(OC)c3OC)O2)c1 (stereo not given in full),83% (inactive)

row,Compound,growth
1,Cc1ccc(-c2nc(C#N)c(S(=O)(=O)N3CCN(S(=O)(=O)c4ccc(Cl)cc4)CC3)o2)cc1,106% (inactive)
2,Cc1ccc(-c2nc(Nc3ccccc3S(N)(=O)=O)c3ccccc3n2)cc1,104% (inactive)
3,Cc1ccc(C(=O)C(c2c[nH]c3ccccc23)c2c[nH]c3ccccc23)cc1,4.87% (active)
4,COC(=O)/C=C/c1cccc2c1C(=O)NC(C)(c1cc3ccccc3oc1=O)N2 (stereo not given),74.4% (inactive)
5,O=C(/C=C/c1ccc(O)c(O)c1)NC1CCOC1O (stereo not given),99.2% (inactive)
6,CC1(C)CC[C@]2(C(=O)O)CC[C@]3(C)C(=CCC4[C@@]5(C)C[C@@H](O)[C@@H]6OC(c7ccccc7Br)OC[C@@]6(C)C5CC[C@]43C)C2C1 (stereo not given in full),18.8% (inactive)
7,C/C(=N\N=C1/C(=O)Nc2ccccc21)c1ccc2c(c1)Nc1ccccc1S2,75.7% (inactive)
8,Cn1cc(-c2nc(N)nnc2-c2c[nH]c3ccc(Br)cc23)c2cccnc21,77% (inactive)
9,Cc1nc(Nc2ccccn2)sc1C(=O)CC(SCC(=O)Nc1ccc(Cl)cc1)c1ccccc1F (stereo not given),17.2% (inactive)
10,Cc1cc(=O)oc2cc(OCCCCOc3ccc(/C=C/C(=O)Nc4ccccc4N)cc3)ccc12,89% (inactive)
11,CC(=O)OC[C@@]1(C)C2CC[C@]3(C)C(CC=C4C5CC(C)(C)CC[C@]5(C(=O)Nc5cccc(C)c5)CC[C@]43C)[C@@]2(C)C[C@@H](OC(C)=O)[C@@H]1OC(C)=O (stereo not given in full),49% (inactive)
12,CCCSc1nc(NCCc2c[nH]c3ccccc23)c(C#N)c(-c2ccc(OC)cc2)n1,48% (inactive)
13,COc1ccc(N2N=C(c3ccc4c(c3)OCO4)CC2c2cccc(NC(=O)CCNS(=O)(=O)c3ccc(Cl)cc3)c2)cc1 (stereo not given),8.63% (active)
14,Cc1ccc(-n2c(-c3cc4ccccc4nc3Cl)noc2=O)cc1,90.9% (inactive)
15,Cc1ccc(/C=C/c2n(Cc3ccc4ccccc4c3)c3ccccc3[n+]2Cc2ccc3ccccc3c2)cc1,-87.3% (active)
16,Brc1ccc(-c2n(Cc3ccc4ccccc4c3)c(-c3ccccc3)c(-c3ccccc3)[n+]2Cc2ccc3ccccc3c2)cc1,-88.9% (active)
17,CCOC(=O)C(N=Nc1ccc(S(=O)(=O)N=C(N)N)cc1)C(C)=O (stereo not given),120% (inactive)
18,COc1ccc2[nH]cc(-c3nc(N)nnc3-c3cn(C)c4ncccc34)c2c1,80.2% (inactive)
19,CC(/C=C1\SC(=S)N(CCCC(=O)NC(CC(C)C)C(=O)O)C1=O)=C\c1ccccc1 (stereo not given),108% (inactive)
